# Measurements taken from PubChem BioAssay (EPA / NIEHS).
# Where “and” joins values, the source holds several entries; their conditions need not be identical. Equal values may be shown once. Records with an inconclusive call do not appear. Calls of active or inactive are those of the source. The calls were made as follows, unless noted: active = hit-call score of the fitted dose curve at least 0.9, where 1 is the maximum; inactive = score below 0.9.
# Assays:
# [1] = TAMU_PeakParms_SingleDonor1434_Asystole: Texas A&M University (TAMU) 1.5-hr Human Induced Pluripotent Stem Cell (iPSC)-derived Cardiomyocytes Calcium (Ca+2) Flux Assay for Cardiotoxicity: Asystole (quiescence of beating) (AID 2284328; active = hit-call score of the fitted dose curve at least 0.9, where 1 is the maximum)
# In short: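 Human iPSC-derived cardiomyocytes (donor 1434) were exposed to 0.2, 1, 10 and 100 uM compound in 0.5% DMSO for 90 min at 37C. Ca2+-dye fluorescence gave average peak frequency; POD is EC95, a 95% beat-rate drop versus DMSO.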
# [2] = test system: Brachyury (BRA) Protein Expression, Deisenroth Lab, TBXT (gene 6862); experiment: CCTE_Deisenroth_DEVTOX-GLR_legacy_Bra: (Legacy) CCTE's DevTox GLR-Endo Assay Evaluation of Brachyury (BRA) Protein Expression, Deisenroth Lab (AID 2284329)
# In short: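 RUES2-GLR human pluripotent cells differentiated 48 h with two 24-h-interval chemical exposures (1 nM - 200 uM, 10 points); fixed, nuclear-stained, imaged. Bra+ cell percentage (intensity 5x BMAD above pluripotent control median) fitted relative to 0.2% DMSO.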
# [3] = CCTE_Deisenroth_DEVTOX-GLR_legacy_CellCount: (Legacy) Viability Assessment in CCTE's DevTox GLR-Endo Assay, Deisenroth Lab (AID 2284331); conditions: actives raise or lower the signal
# In short: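 Seed RUES2-GLR 24 h; differentiate 48 h, dosing at 0 and 24 h; fix, stain nuclei; image 5 fields/well; count nuclei. Conc. 1 nM - 200 uM, single technical replicate, n=4 experiments; bidirectional fit vs 0.2% DMSO.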
# [4] = CCTE_Deisenroth_5AR_NBTE_donor: CCTE's 5alpha-reductase NanoBRET Target Engagement Assay […], Deisenroth Lab (AID 2284319); conditions: actives raise or lower the signal
# In short: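 In this secondary endpoint, donor luminescence from SRD5A2-NanoLuc in transfected HEK293T flags artifacts. Test chemical (10 nM - 29.9 uM) is present five hours, tracer the last two; mock-tracer wells run plate-matched; data fitted bidirectionally against DMSO.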
# [5] = CCTE_Deisenroth_5AR_NBTE_acceptor: CCTE's 5alpha-reductase NanoBRET Target Engagement Assay - Autofluorescence Screen, Deisenroth Lab (AID 2284321); conditions: actives raise or lower the signal;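 also: compound fluorescence in the acceptor channel under 460 nm excitation flags autofluorescence artifacts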
# In short: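 Autofluorescence counter-screen: chemicals at an assumed nominal 100 uM in DMSO were scanned in three independent runs with 460 nm excitation. Gain or loss of acceptor signal was fitted bidirectionally against DMSO.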
# [6] = IUF_NPC2-5_cytotoxicity_120hr: Cytotoxicity Assessment at 120 hours in the Leibniz Research Institute for Environmental Medicine (IUF) Neural Progenitor Cell Migration and Differentiation Assay (NPC2-5) (AID 2284307; active = hit-call score of the fitted dose curve at least 0.9, where 1 is the maximum)
# In short: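 Human fetal (GW 16-19) neural progenitor spheres (0.3 mm) plated on poly-D-lysine/laminin in N2 differentiation medium, exposed 120 h with half-medium renewal at day 3; 7 concentrations plus solvent control, DMSO ≤0.1%. LDH release in supernatant read by resorufin fluorescence.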
# [7] = IUF_NPC2-5_cell_number_120hr: Cell Number Assessment at 120 hours in the Leibniz Research Institute for Environmental Medicine (IUF) Neural Progenitor Cell Migration and Differentiation Assay (NPC2-5) (AID 2284308);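 also: count of Hoechst-stained nuclei in migration zone around plated human neural progenitor spheres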
# In short: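 Human fetal neural progenitor spheres (0.3 mm) plated on poly-D-lysine/laminin in N2 differentiation medium, exposed five days across 7 concentrations with half-medium refresh at day 3. Hoechst-positive nuclei counted in migration area at 120 h, relative to DMSO.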
# [8] = IUF_NPC2-5_viability_120hr: Viability Assessment at 120 hours in the Leibniz Research Institute for Environmental Medicine (IUF) Neural Progenitor Cell Migration and Differentiation Assay (NPC2-5) (AID 2284312)
# In short: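 Human fetal (GW 16-19) neural progenitor spheres of 0.3 mm were plated on poly-D-lysine/laminin in N2 differentiation medium and exposed from day 0 for 120 h, with half-medium refresh at day 3. Viability was read as alamar blue resazurin-to-resorufin fluorescence against DMSO.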
# [9] = VALA_TUBIPS_Antagonist_TubuleLength: VALA Sciences human iPS-derived Endothelial Tubule Formation (TUBIPS) Antagonist Assay (AID 2284313; active = hit-call score of the fitted dose curve at least 0.9, where 1 is the maximum)
# In short: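 Cells grown 3 days with 10 ng/ml VEGF, then exposed to compounds in VEGF medium for another 3 days. After fixation, nuclear stain and CD31 immunofluorescence imaging gave mean total tubule length against 0.1% DMSO; suramin (100 uM) inhibition control.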
# [10] = CCTE_Mundy_HCI_iCellGluta_NOG_NeuriteLength: CCTE's Neurite Outgrowth Assay in iCellGluta cells for Neurite Length, Mundy Lab (AID 2284318; active = hit-call score of the fitted dose curve at least 0.9, where 1 is the maximum)
# In short: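 Automated high-content imaging of betaIII-tubulin (Alexa Fluor-488) and Hoechst-stained cells gave neurite length, normalized to the DMSO baseline.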
# [11] = IUF_NPC1_cytotoxicity_72hr: Cytotoxicity Assessment at 72 hours in the Leibniz Research Institute for Environmental Medicine (IUF) Neural Progenitor Cell Proliferation Assay (NPC1) (AID 2284332; active = hit-call score of the fitted dose curve at least 0.9, where 1 is the maximum;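 also: rising LDH signal means more cytotoxicity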)
# In short: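 Human fetal neural progenitor spheres (0.3 mm) in EGF/FGF proliferation medium, 37C, exposed 72 h without renewal. LDH release in supernatant read by resorufin fluorescence; gain of signal scored relative to dynamic range.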
# IYD (gene 389434) = experiment: CCTE_GLTED_hIYD: CCTE's human Iodotyrosine Deiodinase (xIYD) Inhibition Assay, Great Lakes Toxicology and Ecology Division (GLTED) Lab (AID 2284317; active = hit-call score of the fitted dose curve at least 0.9, where 1 is the maximum;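 also: cell-free human IYD enzyme made in baculovirus insect cells; iodide freed from monoiodotyrosine measured by cerium arsenite color change at 420 nm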)
# In short: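 hIYD: baculovirus-expressed human IYD deiodinated monoiodotyrosine for 3 h with test chemical; free iodide was measured by Sandell-Kolthoff absorbance at 420 nm and normalized to MNT and DMSO/NaOH controls.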
# SRD5A2 (gene 6716) = experiment: CCTE_Deisenroth_5AR_NBTE_ratio: CCTE's 5alpha-reductase NanoBRET Target Engagement Assay - Ratio, Deisenroth Lab (AID 2284322); conditions: actives raise or lower the signal
# In short: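 HEK293T transiently expressing SRD5A2-NanoLuc; cells exposed to chemical (8-point, 10 nM - 29.9 uM) for 5 h total, testosterone tracer added for final 2 h. NanoBRET acceptor/donor ratio (650/460 nm), bidirectional fit vs DMSO.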
# [12] = VALA_TUBHUV_Antagonist_CellCount: Viability Assessment in the VALA Sciences human Umbilical Vein Endothelial Tubule Formation (TUBHUV) Antagonism Assay (AID 2284310; active = hit-call score of the fitted dose curve at least 0.9, where 1 is the maximum)
# In short: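 HUVEC co-cultured with HDF (1:3) 3 days in 10 ng/ml VEGF, then 3 days with compounds in VEGF medium. Fixed, nuclear stain and CD31 immunofluorescence, imaged; cell counts fitted versus 0.1% DMSO, loss of signal read as lower viability.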
# [13] = VALA_TUBIPS_Agonist_TubuleLength: VALA Sciences human iPS-derived Endothelial Tubule Formation (TUBIPS) Agonism Assay (AID 2284311; active = hit-call score of the fitted dose curve at least 0.9, where 1 is the maximum)
# In short: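 Human iPS-derived endothelial cells were exposed to compound for 72 h. Tubule formation was imaged by high-content fluorescence and scored as gain of signal relative to DMSO vehicle (agonist mode).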
# [14] = VALA_MIGHUV2_CellCount: Viability Assessment in the VALA Sciences human Umbilical Vein Endothelial Cell Migration (MIGHUV) Assay, Area of Scratch Wound after Recovery (AID 2284314; active = hit-call score of the fitted dose curve at least 0.9, where 1 is the maximum)
# In short: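 Scratch-wounded HUVEC monolayers received test chemical within 30 min, 6-point concentration response in triplicate, 0.1 % DMSO vehicle. After 24 h wound recovery, fixed cells were Hoechst-stained and nuclei imaged; loss of signal versus DMSO indicates reduced viability.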
# [15] = VALA_MIGHUV2_Bcatenin: VALA Sciences human Umbilical Vein Endothelial Cell Migration (MIGHUV) Assay, Nuclear Translocation of beta-Catenin after Recovery (AID 2284315; active = hit-call score of the fitted dose curve at least 0.9, where 1 is the maximum)
# In short: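 HUVEC (4000 cells/well) scratch-wounded, dosed within 30 min over 6 concentrations in triplicate, recovered 24 h. After fixation, Hoechst and anti-beta-catenin immunofluorescence imaged for nuclear CTNB. Gain of signal versus 0.1% DMSO.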
# [16] = VALA_MIGHUV2_WoundArea: VALA Sciences human Umbilical Vein Endothelial Cell Migration (MIGHUV) Assay, Area of Scratch Wound after Recovery (AID 2284316; active = hit-call score of the fitted dose curve at least 0.9, where 1 is the maximum)
# In short: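 HUVEC seeded at 9000 cells/well, scratched after 24 h; test chemical added within 30 min, 6-point concentration response in triplicate (0.1% DMSO vehicle). After 24 h wound recovery, cells fixed and Hoechst-stained nuclei in wound area imaged; Cytochalasin D reference control.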
# [17] = VALA_TUBHUV_Antagonist_TubuleLength: VALA Sciences human Umbilical Vein Endothelial Tubule Formation (TUBHUV) Antagonism Assay (AID 2284325; active = hit-call score of the fitted dose curve at least 0.9, where 1 is the maximum)
# In short: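 HUVEC–HDF co-culture (1:3) pre-grown 3 days with 10 ng/ml VEGF, then 3 days with compound plus VEGF. Fixed, nuclear and CD31 stained; total tubule length by imaging versus 0.1% DMSO; suramin 100 uM positive control.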
# [18] = VALA_MIGHUV1_ScratchOnly_CellCount: Viability Assessment in the VALA Sciences human Umbilical Vein Endothelial Cell Migration (MIGHUV) Assay, Scratch Wound Inhibited Recovery (AID 2284327; active = hit-call score of the fitted dose curve at least 0.9, where 1 is the maximum)
# In short: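 HUVEC scratched after 24 h culture, chemical added within 30 min at 6 concentrations in triplicate (0.1% DMSO vehicle). After 24 h recovery, fixed cells were counted by Hoechst nuclear imaging in the wound area.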
structure (smiles),measurement,setting,value
O=C1CCC(N2C(=O)c3ccccc3C2=O)C(=O)N1 (stereo not drawn),outcome,[1],inactive
same,outcome,[2],inactive
same,outcome,[3],inactive
Nc1ccc(Nc2ccccc2)cc1,AC50,[4],28.3 µM (active)
same,AC50,[5],31.5 µM (active)
O=P(OC(CCl)CCl)(OC(CCl)CCl)OC(CCl)CCl,outcome,[6],inactive
same,outcome,[7],inactive
same,outcome,[8],inactive
same,outcome,[9],inactive
same,outcome,[10],inactive
same,outcome,[11],inactive
CN(C)c1ccc(N=NS(=O)(=O)O)cc1,AC50,IYD (gene 389434),47.9 µM (active)
same,outcome,[4],inactive
same,outcome,[5],inactive
same,AC50,SRD5A2 (gene 6716),64.2 µM (active)
CCOc1cccc(-n2cc(C(=O)N3CCN(c4cc(C(=O)O)c5ccccc5c4)CC3)nc2-c2ccc(C)cc2)c1,AC50,IYD (gene 389434),116 µM (active)
CC[C@H](C)C(=O)O[C@H]1C[C@@H](C)C=C2C=C[C@H](C)[C@H](CC[C@@H]3C[C@@H](O)CC(=O)O3)[C@H]21,AC50,[2],37.6 µM (active)
same,AC50,[3],2.83 µM (active)
CCC(C)(C)C(=O)O[C@H]1C[C@@H](C)C=C2C=C[C@H](C)[C@H](CC[C@@H]3C[C@@H](O)CC(=O)O3)[C@H]21,outcome,[4],inactive
same,outcome,[5],inactive
same,outcome,SRD5A2 (gene 6716),inactive
NC(=O)NO,outcome,[1],inactive
same,outcome,[2],inactive
same,AC50,[3],64.7 µM (active)
C[C@](N)(Cc1ccc(O)c(O)c1)C(=O)O,outcome,[2],inactive
same,outcome,[3],inactive
CCOC(=O)c1ccc(C2CCC(NC[C@H](O)COc3ccc(O)c(NS(C)(=O)=O)c3)CC2)cc1 (stereo partly drawn),AC50,[4],62.7 µM (active)
same,AC50,[5],50 µM (active)
same,AC50,SRD5A2 (gene 6716),79.2 µM (active)
CC[C@H]1OC(=O)[C@H](C)[C@@H](O[C@H]2C[C@@](C)(OC)[C@@H](O)[C@H](C)O2)[C@H](C)[C@@H](O[C@@H]2O[C@H](C)C[C@H](N(C)C)[C@H]2O)[C@](C)(O)C[C@@H](C)C(=O)[C@H](C)[C@@H](O)[C@]1(C)O,outcome,[10],inactive
same,outcome,[4],inactive
same,outcome,[5],inactive
same,outcome,SRD5A2 (gene 6716),inactive
O=C(OC[C@H]1O[C@@H](OC(=O)c2cc(O)c(O)c(OC(=O)c3cc(O)c(O)c(O)c3)c2)[C@H](OC(=O)c2cc(O)c(O)c(OC(=O)c3cc(O)c(O)c(O)c3)c2)[C@@H](OC(=O)c2cc(O)c(O)c(OC(=O)c3cc(O)c(O)c(O)c3)c2)[C@@H]1OC(=O)c1cc(O)c(O)c(OC(=O)c2cc(O)c(O)c(O)c2)c1)c1cc(O)c(O)c(OC(=O)c2cc(O)c(O)c(O)c2)c1,AC50,IYD (gene 389434),13.3 µM (active)
same,outcome,[4],inactive
same,outcome,[5],inactive
same,outcome,SRD5A2 (gene 6716),inactive
Nc1nc2ncc(CNc3ccc(C(=O)N[C@@H](CCC(=O)O)C(=O)O)cc3)nc2c(=O)[nH]1,outcome,[3],inactive
Cn1c(=O)c2c(ncn2C)n(C)c1=O,outcome,[3],inactive
CC(C)c1cccc(C(C)C)c1N1C(=O)c2ccc(O)cc2C1=O,outcome,[12],inactive
same,outcome,[13],inactive
same,AC50,[9],10.3 µM (active) and 72.7 µM (active)
same,AC50,[14],85.8 µM (active)
same,AC50,[15],17.4 µM (active) and 53.1 µM (active)
same,AC50,[16],17.8 µM (active) and 74 µM (active)
same,AC50,[17],10.7 µM (active) and 50 µM (active)
same,AC50,[18],11.7 µM (active)
O=C(O)c1cc(N=Nc2ccc(S(=O)(=O)Nc3ccccn3)cc2)ccc1O,outcome,[4],inactive
same,outcome,[5],inactive
same,AC50,SRD5A2 (gene 6716),58.5 µM (active)
same,outcome,[2],inactive
same,outcome,[3],inactive
CCCCCCc1ccc(O)cc1O,outcome,[1],inactive
